Compound activity deposited in PubChem by National Center for Advancing Translational Sciences (NCATS).
Shiga toxin inh – Shiga toxin inhibition; Vero cells, Shiga toxin protein synthesis inhibition reporter; inhibition, % at 38.7 µM; 290,000 compounds, 9.2% hits; AID 2315; in the data active means inhibition mostly above about 28%, no sharp cut-off; inactive means mostly below about 43%; further: 0% is about no effect
HCMV antiviral – blocks human cytomegalovirus replication | HFF cells, HCMV-luciferase reporter, 72 h; hits give low values | activity change, negative = inhibition, % at 57.5 µM | 410,000 compounds, 4.5% hits; in the data active means activity change below about -60%; inconclusive means no clear call, values can overlap the other calls; inactive means above about -39%; further: on the % scale 0 is the no-effect control and ±100 the full control effect
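Cell-based, HFFs, 1000 cells/well, 16 h 37C; cpds in DMSO + HCMV-luc, MOI 1 PFU/cell; 72 h 37C; OneGlo luminescence after 5 min RT; norm. to buffer vs Salinomycin 10uM.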
Pf growth 48h – inhibits P. falciparum growth in the first generation, 48 h; 310,000 compounds, 5.9% hits; P. falciparum luciferase growth in erythrocytes, 48 h; Potency, µM (top dose mostly 28.7 µM), inactives show at the highest dose activity change, negative = inhibition, usual class: inhibitors; further: potency means the concentration at half of the fitted maximal effect; on the % scale 0 is the no-effect control and ±100 the full control effect
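Parasite viability was followed by luminescence of a genomically integrated firefly luciferase. Cultures held 0.1% parasitemia at 2% hematocrit (final), incubated under 5% CO2 at 37 C.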
CHX counter – counter-screen hit for Shiga toxin inhibitors, cycloheximide; cell reporter, cycloheximide protein synthesis inhibition counterscreen; max response, %; 300,000 compounds, 12% hits; AID 2314; in the data active means max response mostly above about 13%, no sharp cut-off; inactive means mostly below about 14%; further: read at 38.3 µM for the half of the compounds with a filed dose; 0% is about no effect
Pf growth 96h – P. falciparum growth inhibition at 96 hour, primary screen for plastid delayed-death inhibitors; P. falciparum luciferase reporter growth, 96 h; Potency, µM (series often up to 28.7 µM), without a hit: top-dose activity change, negative = inhibition, most hits filed as inhibitors; 320,000 compounds, 6.9% hits; AID 504834; further: potency means the concentration at half of the fitted maximal effect; on the % scale 0 is the no-effect control and ±100 the full control effect
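Compounds incubated with erythrocytes infected by luciferase-expressing P. falciparum (2% hematocrit, 0.05% parasitemia final) for 96 hours, 37 C in 5% CO2. Growth inhibition scored as decreased luciferase luminescence.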
An asterisk follows results filed as active; i = inactive; ? = inconclusive; . = no result shown. A selection: hits, their analogues and other compounds. The true share with any hit is near 20%. Unless noted, the call rests on the fitted dose curve; in most records, active means well fitted inhibition curve with a large enough effect; inconclusive means small, poorly fitted or top-dose-only effect, or another doubt; inactive means no such curve, though single readings can be large or run the other way.

SMILES | Shiga toxin inh | HCMV antiviral | Pf growth 48h | CHX counter | Pf growth 96h
Cc1ccc(Cc2nc3ccccc3nc2SCC(=O)NCc2ccccc2Cl)cc1 | . | 17 | . | . | .
Cc1cc(C(=O)COC(=O)c2ccc(N)c([N+](=O)[O-])c2)c(C)n1-c1ccc2c(c1)OCO2 | 13 | -74* | 13µM* | 2 | 4.7µM*
CCSCc1nnc(SCC(=O)Nc2cccc(SC)c2)n1C | -1 | -14 | -1% | 6 | ?
O=c1sc(Nc2ccccc2)nc2ccccc12 | -15 | 73 | 8% | -2 | -22%
O=S(=O)(NCC(c1cccnc1)N1CCN(c2ccccc2)CC1)c1cc(F)ccc1F (stereo not given) | 15 | 20 | 10µM* | 0 | 2%
COc1ccc(/C=C(\CC(=O)O)c2nc3ccccc3o2)cc1 | 108* | 72 | 214% | 39* | 135%
O=C(NCc1cccs1)C1CCCN(S(=O)(=O)c2cccs2)C1 (stereo not given) | -2 | 14 | -6% | 3 | .
CCCn1c(CN2CCN(C(=O)OCC)CC2)nc2cc([N+](=O)[O-])ccc21 | 9 | -76* | -23% | -2 | 399%
O=C(Nc1ccc(O)c2c(=O)cc(-c3ccccc3Cl)oc12)c1cc(Cl)cc(Cl)c1 | -6 | . | . | -2 | .
Cc1c(Cl)cccc1NC(=S)N(CCN(C)C)C(C)c1ccco1 (stereo not given) | 1 | ? | ? | -2 | 2%
COc1cccc(NC(=O)N2CCN3CCCCC3C2)c1 (stereo not given) | . | 6 | . | . | .
CC1CCCc2cc(OS(=O)(=O)C(F)(F)F)ccc2OC(=O)CC1 (stereo not given) | . | -5 | . | . | .
O=C(Cc1ccc(S(=O)(=O)N2CCOCC2)s1)Nc1nc2c(s1)CCCC2 | 3 | 71 | ? | 9 | 9.3µM*
Cc1ccsc1CNC1CCCCC1 | . | -8 | ? | 5 | ?
COc1ccc(N2C(=O)C3C(C2=O)C3(c2ccccc2)c2ccccc2)cc1 (stereo not given) | -12 | -7 | ? | -3 | -9%
COc1cc(OC)c(C(=O)O/N=C(\N)c2ccc(C)cc2)cc1OC | 11 | 20 | ? | 15* | 80%
COc1cccc(NC2=C(C#N)C(=O)NC(c3cccc(OC)c3O)S2)c1 (stereo not given) | 61 | 0 | 7% | 19* | ?
CCN1C(=O)[C@H]2[C@@H](c3ccc(-c4ccc(F)cc4)c(OC)c3)N3CCC[C@@]3(C(=O)OC)[C@H]2C1=O | . | 38 | 7.4µM* | . | 7.4µM*
Cc1ccc(S(=O)(=O)Nc2ccccc2-c2ccccc2NS(=O)(=O)c2ccc(C)cc2)cc1 | 15 | 28 | ? | 4 | 40%
CCOC(=O)CC1CCCCN1C(=O)CCCn1nnnc1CN1CCOCC1 (stereo not given) | -18 | 5 | 7% | 2 | 31%
O=C(c1cc(COc2ccccc2)on1)N1CCCC(OCc2cccnc2)C1 (stereo not given) | 7 | 7 | 1% | 8 | ?
Cc1ccc([C@H]2C[C@]34CNS(=O)(=O)[C@H]3C[C@H]2O4)cc1 | . | 23 | . | . | .
NNC(=O)c1ccc(Cn2cc(Cl)cn2)o1 | 24 | -21 | -5% | 18* | 31%
Cc1nc2ccn(Cc3ccco3)c(=O)c2cc1C(=O)N1CCN(c2ccccc2F)CC1 | . | -22 | . | . | .
Cc1no[n+]([O-])c1COc1cccc(/C=N/Nc2nncn2N)c1 | 22 | -82* | ? | 10 | ?
SMILES | Shiga toxin inh | HCMV antiviral | Pf growth 48h | CHX counter | Pf growth 96h
NC(=O)c1ccsc1NC(=O)Cc1ccc([N+](=O)[O-])cc1 | 32 | -36 | 12% | 31* | 46%
COc1ccc(C)cc1NC(=O)Nc1nnc(N2CCCCC2)s1 | . | 10 | . | . | .
Cc1nn(-c2ccc(N3CCOCC3)nn2)c(C)c1CCC(=O)NCc1ccc(OC(C)C)cc1 | . | -4 | . | . | .
COc1cc(NC(=O)CN2C(=O)NC(c3ccccc3)(c3ccccc3)C2=O)cc(OC)c1 | 33 | ? | ? | -4 | 12%
COc1ccccc1NC(=O)C(=O)c1cc(C)n(-c2cc(C)cc(C)c2)c1C | . | -4 | . | . | .
COc1ccccc1NC(=O)CSc1nc2ccccc2c(=O)n1C | . | ? | 0% | -1 | -25%
Nc1nc(NCCc2ccccc2)nc(NCc2ccccc2)c1[N+](=O)[O-] | -4 | -3 | 9.3µM* | 1 | ?
Cc1onc(-c2ccccc2)c1-c1csc(N/N=C/c2ccccc2Cl)n1 | 8 | 35 | -5% | -2 | 10%
Cn1c(SCc2cccc([N+](=O)[O-])c2)nc2ccccc2c1=O | . | ? | 5.2µM* | . | 10µM*
CS(=O)(=O)c1ccc(Cl)c(NC(=O)COC(=O)c2c(Cl)cccc2Cl)c1 | 20 | -25 | ? | -3 | -8%
Cc1ccc(NC(=O)/C(C#N)=C/c2cc(C)n(-c3ccc(Br)cc3)c2C)cc1C | . | -108* | . | . | .
Cc1ccc2occ(CN3CCN(c4ccccc4)CC3)c(=O)c2c1 | 8 | 75 | 5% | 3 | 26%
NC(=O)N/N=C/c1ccccc1OC(=O)c1cc2ccccc2oc1=O | 77* | -16 | 23% | 26* | 27%
c1ccc(-c2c[n+]3c(n2-c2ccccc2)CCC3)cc1 | 18 | -37 | 0.83µM* | -1 | ?
COc1cc(NCC(=O)Nc2cccc(S(=O)(=O)N3CCCCC3)c2)cc(OC)c1OC | . | 0 | 1.9µM* | . | ?
Cc1ccc(CNC(=S)Nc2cc(C)ccc2OC(F)F)cc1 | -2 | -18 | 4% | -2 | 31%
CC(=O)c1cccc(NS(=O)(=O)c2c(C)n[nH]c2C)c1 | 41 | 64 | 15% | -3 | 0%
COc1ccc(C2c3[nH]c4ccccc4c3CCN2Cc2cccn2-c2ncccn2)cc1C (stereo not given) | 7 | -99* | ? | 5 | 22%
Cn1cc(CN2CCN(CCc3ccccc3)C(CCO)C2)cn1 (stereo not given) | 38 | 13 | 3% | -3 | 87%
O=c1c2ccccc2sn1-c1ccccc1F | . | -109* | . | . | .
CC1(C)CC(NC(=O)c2cccc([N+](=O)[O-])c2)CC(C)(C)N1 | -3 | 23 | 8% | -2 | 189%
CCOc1ccc2oc(C(=O)NNC(=O)c3ccccc3O)c(C)c2c1 | . | -72* | -21% | . | 18%
CCC[C@@H]1CCCO[C@@](C(=O)NCCN2CCOCC2)(C(F)(F)F)C1 | -2 | -5 | . | 6 | .
O=C(NCC(O)c1ccccc1)c1ccc(Cl)c(S(=O)(=O)N2CCCC2)c1 (stereo not given) | . | . | 9.3µM* | . | ?
CC(=O)c1sc(NC(=O)c2ccccc2F)nc1-c1ccccc1 | 134* | 124 | i | 43* | 139%
Cc1nc(Nc2ccc(C(=O)O)cc2)sc1-c1ccccc1 | 84* | 14 | -32% | 53* | -20%
CCN(CC(=O)Nc1cc(Cl)ccc1C)C(=O)C1CCN(c2ncnc3sc(C)c(C)c23)CC1 | . | 0 | . | . | .
CCN(CC)S(=O)(=O)c1ccc2c(c1)N(CC(=O)Nc1c(C)cc(C)cc1C)C(=O)CS2 | . | -12 | . | . | .
COc1cccc(N(CC(=O)NC2CCCCC2)C(=O)CCC(=O)Nc2nccs2)c1 | 14 | -17 | ? | 3 | 12µM*
